# Bioassay records deposited in PubChem BioAssay by National Center for Advancing Translational Sciences (NCATS).
# ClpP mod = qHTS Assay for Activators of ClpP | purified B. subtilis ClpP, FRET peptide cleavage, 20 min | Potency, µM (top dose mostly 57.5 µM) | 340,000 tested, 1.9% active | AID 651965, 2013; active = well fitted falling curve with a large enough effect; inconclusive = small, poorly fitted or top-dose-only effect; inactive = no such curve, though single readings can be large or run the other way; note: the source files actives as falling curves though it sought activators and does not explain the sign; nearly all actives have a fitted effect of over 65% in size
# Target sequence (P80244 whole entry, looked up): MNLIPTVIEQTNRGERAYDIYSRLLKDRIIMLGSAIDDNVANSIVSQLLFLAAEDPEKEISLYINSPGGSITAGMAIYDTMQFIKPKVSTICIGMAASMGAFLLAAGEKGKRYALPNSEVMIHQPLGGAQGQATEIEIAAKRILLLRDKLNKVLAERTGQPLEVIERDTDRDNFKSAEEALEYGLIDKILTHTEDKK
#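 FRET quenching reversal measured ClpP activation: 10 microg/mL B. subtilis ClpP at pH 8 with the FRET-FV decapeptide, read at 430 nm after 320 nm excitation. The 20-min minus 0-min signal was scaled between DMSO/no-enzyme wells and ADEP (5.8 microM final).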
# D3 ag = D3 dopamine receptor (human) agonism. 410,000 tested, 0.58% active. AID 652048. D3R DiscoveRx beta-arrestin cells, luminescence, 90 min. max activation, %; in the data active = max activation above about 30%
# Target sequence (P35462 whole entry, looked up): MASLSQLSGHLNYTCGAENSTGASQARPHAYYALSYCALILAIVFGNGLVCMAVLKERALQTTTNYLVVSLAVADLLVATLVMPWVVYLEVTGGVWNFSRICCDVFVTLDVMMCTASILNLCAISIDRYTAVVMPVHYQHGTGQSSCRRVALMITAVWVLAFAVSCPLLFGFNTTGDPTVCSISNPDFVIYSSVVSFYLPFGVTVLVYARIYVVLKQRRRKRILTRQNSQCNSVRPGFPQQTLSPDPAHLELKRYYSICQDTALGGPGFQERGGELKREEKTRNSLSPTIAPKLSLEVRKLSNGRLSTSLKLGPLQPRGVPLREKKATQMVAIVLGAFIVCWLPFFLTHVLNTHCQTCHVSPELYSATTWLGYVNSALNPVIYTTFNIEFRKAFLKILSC
#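 Agonist-mode cell screen: cells plated at 1500/well and incubated overnight at 37 °C, then exposed to library compounds for 90 min at 37 °C. Detection reagent was added for 30–60 min at room temperature, and luminescence was read.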
# D3 antag = antagonists of human D3 dopamine receptor; 360,000 tested, 2.5% active; AID 652054; max response, negative = inhibition, %; D3R cells, DiscoveRx beta-arrestin luminescence, antagonist mode; hits give low values; in the data active = max response below about -50%; inconclusive = no clear call, values can overlap the other calls
#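 Cells plated overnight at 1500 cells/well, then exposed to library compounds with dopamine controls for 90 minutes at 37 degrees C. DiscoveRx reagent added for 30–60 minutes at room temperature; luminescence read, quantitative HTS format.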
# DT40 TDP1 CPT = growth inhibition of DT40 Tdp1-/-;hTDP1 cells with camptothecin (screen for TDP1 inhibitors). Potency, µM (highest dose often 46.2 µM), actives largely listed as inhibitors. chicken DT40 Tdp1-/-;hTDP1 cells + 20 nM CPT, ATP luminescence, 48 h. 420,000 tested, 12% active; note: nearly all actives have a fitted effect of over 55% in size
#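 Chicken DT40 Tdp1-/- cells complemented with human TDP1, 400 cells/well, exposed to compounds plus 20 nM camptothecin for at least 48 h at 37 C; viability read as ATP content by CellTiter-Glo luminescence.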
# IL1B secr inh = inhibitors of inflammasome signaling (IL-1 beta secretion); AID 743279; 360,000 tested, 4.7% active; activity change, % at 57.5 µM; THP-1 LPS/ATP IL-1B secretion, AlphaLISA, 16 h; hits give low values; in the data active = activity change below about -50%; inconclusive = mostly about -30% to -49%
#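 THP-1 cells pretreated 1 hr with compounds (up to 57.5 uM final), then stimulated with LPS (250 ng/mL final) plus ATP (1.25 mM final); secreted IL-1B measured by AlphaLISA after 16 hr, decreased signal indicating inhibition.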
# TDP1 cell noCPT = qHTS for Inhibitors of human tyrosyl-DNA phosphodiesterase 1 (TDP1): qHTS in cells in absence of CPT; DT40 Tdp1-/- hTDP1 cells, no CPT, ATP luminescence, 48 h; Potency, µM (doses to about 46.2 µM), most hits filed as inhibitors; 420,000 tested, 15% active; note: nearly all actives have a fitted effect of over 55% in size
#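 Chicken DT40 Tdp1-/- cells complemented with human TDP1, screened without camptothecin (DMSO vehicle only), 400 cells/well. Compounds pin-transferred, cells incubated at 37 °C for at least 48 hr. Growth read as ATP-dependent luminescence (CellTiter-Glo, 30 min at RT).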
# A number is an active result; i = inactive; ? = inconclusive; nt = no result shown. Only some compounds are listed: those with a hit (about 21% of all), similar ones and a draw of the others. Unless noted, calls come from the whole dose curve; as a rule, active = well fitted inhibition curve with a large enough effect; inconclusive = small, poorly fitted or top-dose-only effect; inactive = flat fitted curve, though single readings scatter.
SMILES,ClpP mod,D3 ag,D3 antag,DT40 TDP1 CPT,IL1B secr inh,TDP1 cell noCPT
CCOC(=O)c1ccc(CN(Cc2ccc(C)cc2)S(=O)(=O)c2cccc([N+](=O)[O-])c2)cc1,i,i,i,i,i,?
CC(C)(C)NC(=O)CCN(/N=C/c1ccc([N+](=O)[O-])o1)C1=NS(=O)(=O)c2ccccc21,i,i,i,18µM,i,15µM
CCOC(=O)c1ccccc1NC(=O)N(Cc1ccc(C)cc1)Cc1cccn1-c1nnc(N2CCCC2=O)s1,i,i,nt,23.1µM,nt,18.4µM
Cc1ccc(C(c2ccc(C)o2)c2cccc([N+](=O)[O-])c2O)o1,i,i,-73.4,i,i,i
CCCCCC(=O)Nc1nc(C)c(-c2csc(Nc3cc(OC)ccc3OC)n2)s1,i,i,i,4.11µM,i,2.91µM
Cc1cc(N2CCN(C(C(=O)NC3CCCC3)C(C)C)CC2)c2ccccc2n1 (configuration not stated),i,i,i,i,i,i
C#CCN(Cc1ccco1)C(=O)c1ccc(OC2CCN(Cc3ccccn3)CC2)cc1,i,i,?,18µM,i,?
CC(CC(=O)Nc1ccc(S(=O)(=O)Nc2ncccn2)cc1)c1ccccc1 (configuration not stated),i,i,i,i,i,i
CCc1cc2c(=O)c(-c3cnn(-c4ccccc4)c3)c(C)oc2cc1OCC(=O)Nc1ccc(F)c(F)c1,i,i,i,15µM,i,9.2µM
CC1(C)C[C@H](O)[C@]2(CO)[C@H](O)C[C@]3(C)C(=CCC4[C@@]5(C)CC[C@H](O)C(C)(C)C5CC[C@]43C)[C@@H]2C1 (some centres not stated),i,i,-84,?,i,23µM
CCOc1cc(N2CCOCC2)c(OCC)cc1NC(=O)Cn1cnnn1,i,i,i,i,i,i
Cc1ccc(S(=O)(=O)N2C[C@@H](C)[C@]3(C2)[C@H](O)[C@H](OC(=O)NCc2ccco2)C[C@H]2C(=O)N(c4ccccc4)C(=O)[C@H]23)cc1,i,i,i,i,i,i
CC(=O)c1cccc(NC(=O)C2Cc3c(-c4cccc(F)c4)ccnc3O2)c1 (configuration not stated),i,i,i,18µM,i,?
O=C(CN1CCc2ccccc2C1)Nc1ccccc1F,i,i,?,i,i,i
Cc1ccc2ccc3cc(C(=O)N4CCN(c5ccccc5)CC4)nc3c2[nH]1,i,i,nt,?,nt,18.4µM
Cc1ccc(Cn2c(C(=O)O)c(CNCc3ccc(OC(C)C)cc3)c3ccc(C)cc32)cc1,i,i,nt,16.4µM,nt,?
Cc1ccc2sc(N(CCCN(C)C)C(=O)c3ccc(S(=O)(=O)N(C)C)cc3)nc2c1C,i,i,i,i,i,i
O=C1CSC(=S)N1N=Cc1ccccc1O,i,i,i,?,i,9.2µM
COc1ccc(S(=O)(=O)c2nnn(-c3ccccc3Cl)c2N)cc1,i,i,i,i,i,i
COc1cc(OC)c(-c2nc(-c3ccncc3)no2)cc1OC,i,i,i,?,nt,16.4µM
COc1cc([C@H]2Oc3c(OC)cc(CCCO[C@@H]4O[C@H](CO)[C@@H](O)[C@H](O)[C@H]4O)cc3[C@@H]2CO)ccc1O,i,i,i,i,i,i
COc1ccccc1/C=C/C=N/n1c(-c2ccccc2)n[nH]c1=S,nt,i,i,?,i,21µM
CCN1C(=O)Cc2cc(S(=O)(=O)NCCc3ccccc3)ccc21,nt,i,i,i,i,?
O=C(COc1ccccc1C(=O)Nc1cccnc1)Nc1ccc(Br)cc1,i,nt,nt,?,nt,?
COC(=O)C1CCN(S(=O)(=O)c2cc3c4c(c2)C(C)C(=O)N4CCC3)CC1 (configuration not stated),i,i,nt,i,nt,i
SMILES,ClpP mod,D3 ag,D3 antag,DT40 TDP1 CPT,IL1B secr inh,TDP1 cell noCPT
CCCc1ccc(S(=O)(=O)NCC2CCCN2CC)cc1 (configuration not stated),i,i,i,i,i,i
CC1(C)Cc2c(c(-c3ccco3)nc3sc4c(NCCCO)ncnc4c23)CO1,i,i,i,10µM,i,8.2µM
CC(C)(CNC(=O)c1cc2c(s1)CCCC2)N1CCOCC1,i,i,?,i,i,i
CC(C)OCCCNC(=S)Nc1ccc(S(N)(=O)=O)cc1,i,i,i,23.1µM,i,?
CCn1c(=O)cc(OCC(=O)N2CCN(c3ccc(F)cc3)CC2)c2ccccc21,i,i,i,23µM,i,15µM
CCC(=O)N1CCc2cc(Br)cc(S(=O)(=O)N3CCCC(C(=O)NCc4cccc(OC)c4)C3)c21 (configuration not stated),i,i,nt,?,nt,?
Cc1cccc(NC(=O)C(Cc2ccccc2)N2Cc3ccccc3C2=O)c1C (configuration not stated),i,i,nt,?,nt,i
O=C(C[n+]1c(Cl)ccc2ccccc21)c1ccc2ccccc2c1,i,nt,nt,i,nt,i
Cc1nn(CC(=O)NC(=O)NC2CCCCC2C)c(=O)c(C#N)c1C (configuration not stated),?,i,i,?,i,?
Oc1ccc(N=Nc2ccc3c(c2)OCCO3)c2cccnc12,nt,i,?,1.3µM,i,1.6µM
O=c1cc(CN2CCN(S(=O)(=O)c3cccc(Cl)c3)CC2)c2ccc(O)cc2o1,nt,i,i,?,i,18µM
COc1ccc(OC)c(-n2c(SCC(C)=O)nnc2-c2cccc(S(=O)(=O)N(C)C)c2)c1,i,i,i,i,i,i
O=C(COc1cccc2ccccc12)Nc1cc(Cl)ccc1C(=O)O,i,i,i,i,-53,i
O=C(/C=C/c1ccc(F)cc1)Nc1ccc(S(=O)(=O)N2CCOCC2)cc1,i,i,i,?,i,i
Cc1ccc(C(c2c(O)cc(C)n(Cc3ccco3)c2=O)N2CCC(C)CC2)cc1 (configuration not stated),i,i,nt,i,nt,i
CCCCN1C(=O)C(CC(=O)NCc2ccco2)CC(C(=O)N(C(C)C)C(C)C)=C1C (configuration not stated),i,i,i,i,?,i
O=C(COc1ccc2c3c(c(=O)oc2c1)CCC3)Nc1ccccn1,?,i,i,i,i,i
CC[C@H](C)[C@H]1CNC(=S)N1CC1CCN(CCCCc2ccccc2)CC1,i,i,-64.6,i,?,i
CC1CCCN(CCCNC(=O)Cn2ncc3c([nH]c4ccccc43)c2=O)C1 (configuration not stated),i,i,nt,i,nt,i
COc1cccc(C(=O)N(Cc2ccco2)c2c(N)n(Cc3ccccc3)c(=O)[nH]c2=O)c1,i,i,i,i,i,i
CC(=O)/C(=C\Nc1ccc(OCc2ccccc2)cc1)c1ccccc1,i,i,i,18µM,i,29µM
c1ccc(CN2CCC(Nc3nc(-c4ccccc4)nc4ccccc34)CC2)cc1,i,i,i,i,-52.0,?
O=C(COC(=O)c1cc(-c2cccs2)nc2ccccc12)NCc1ccco1,?,i,i,?,i,?
Cc1nc2nc(SCC(=O)NCCCN3CCCC(C)C3)nn2c(C)c1Cc1ccccc1Cl (configuration not stated),i,i,i,?,?,i
O=C(CCCOc1ccc(Br)cc1)Nc1nnc(C2CC2)s1,i,i,i,i,i,i
